Data on 36 molecules can be found in PubChem BioAssay.

A short description of the assay: small-molecule microarray binders of probe aCHRDL2, primary screen, biochemical, biotinylated probe, 635/667 nm fluorescence (AID 1100). Particulars: higher = more signal.
Consider `COc1ccc(C(O)C2C=CC3C(=O)N(c4ccccc4)C(=O)C3N2Nc2ccc(C#N)cc2)c2ccccc12` (stereo unspecified), for which the composite z-score was found to be 0.917.

Molecule `COCCOC(=O)N1C(=O)[C@@]2(c3ccccc31)[C@H](C(=O)N1CCN(c3ncccn3)CC1)[C@H]1C(=O)O[C@H](c3ccccc3)[C@H](c3ccccc3)N1[C@@H]2c1ccc(OCCO)cc1` returned a composite z-score of 0.422.

`CC=CC(O)C1C=CC2C(=O)N(c3ccccc3)C(=O)C2N1Nc1ccccc1` (stereo unspecified) yielded a composite z-score of 0.882.

`Cc1ccc(S[C@]2(C(=O)NCC(F)(F)F)CC(=O)N(Cc3ccccc3)[C@@H]2c2ccc(CO)cc2)cc1` returned a composite z-score of 0.767.

In the case of `[N-]=[N+]=Nc1ccccc1C[C@@]1(C(=O)O)N=C(c2ccc(OCCCO)cc2)O[C@@H]1c1ccccc1`, the composite z-score was 0.945.

`COCCCNC(=O)[C@]1(Cc2ccccc2CN=[N+]=[N-])N=C(c2ccc(OCCCO)cc2)O[C@@H]1c1ccccc1` displayed a composite z-score of 0.775.

Regarding `CC(C)OC(=O)CC(=O)CC(O)c1cccc(C#N)c1` (stereo unspecified), the composite z-score was determined as 1.04.

The molecule `CCCC=C(CCC)[C@@H](NP(=O)(c1ccccc1)c1ccccc1)c1ccc(C(F)(F)F)cc1` came in with a composite z-score of 0.333.

Turning to `CCCN1C(=O)[C@]2(Cc3ccccc3)N=C(c3ccc(OCCCO)cc3)O[C@@H]2c2ccccc21`, the composite z-score turned out to be 0.41.

Consider `C[C@]12C(=O)N(CCCCCCO)[C@@H]3C(=O)N(c4ccc(Cl)cc4)CC=CC31O[C@@H]1/C=C\CCCOC(=O)C12` (stereo partly specified), for which the composite z-score was 0.391.

For `COCCOC(=O)N1C(=O)[C@@]2(c3ccccc31)[C@H](c1ccc(OCCO)cc1)N1[C@H](c3ccccc3)[C@H](c3ccccc3)OC(=O)[C@H]1[C@@H]2C(=O)Nc1nc2ccccc2s1`, the composite z-score came to 0.414.

For `C=CCN1Cc2ccccc2C[C@@]2(N=C(c3ccc(OCCCO)cc3)O[C@H]2c2ccccc2)C1=O`, the composite z-score turned out to be 0.512.

In turn, `CN(C)CCCCNC(=O)[C@H]1C[C@H]2C(=O)N3CCC[C@H]3C(=O)N2[C@H]1c1ccc(O)cc1` displayed a composite z-score of -0.65.

Take `COC1(C)CN(Cc2ccccc2Br)[C@H](/C=C/c2ccccc2)[C@H](Cc2ccccc2)O1` (stereo partly specified): the composite z-score was -0.0981.

In turn, `COc1cc(OC)c(C(O)C2C=CC3C(=O)N(c4ccccc4)C(=O)C3N2Nc2ccc(C#N)cc2)cc1Br` (stereo unspecified) came in with a composite z-score of 1.4.

For the molecule `O=C(O)[C@]1(Cc2ccccc2)N=C(c2ccc(OCCCO)cc2)O[C@@H]1c1ccccc1`, the composite z-score came to 0.926.

Regarding `O=C1c2ccccc2[C@@]2(Cc3ccccc3N(C3CC3)C2=O)[C@H](c2ccc(CO)cc2)N1C1CCCCC1`, the composite z-score turned out to be 0.615.

In turn, `COCCOC(=O)N1C(=O)[C@@]2(c3cc(C#CCC(C(=O)OC)C(=O)OC)ccc31)[C@H](c1ccc(OCCO)cc1)N1[C@H](c3ccccc3)[C@H](c3ccccc3)OC(=O)[C@H]1[C@@H]2C(=O)N1CCN(c2ncccn2)CC1` gave a composite z-score of 0.233.

For `O=C1O[C@@H](c2ccccc2)[C@@H](c2ccccc2)N2[C@@H](c3ccccc3OCCO)[C@]3(C(=O)Nc4ccc(C#CCCO)cc43)[C@@H](C(=O)N3CCN(c4ncccn4)CC3)[C@H]12`, the composite z-score was found to be 0.225.

The molecule `COc1cc(CO)cc(I)c1O[C@H]1C=C(C(=O)NCCO)C[C@@H](N(CC2CCCCC2)C(=O)c2ccc(C(F)(F)F)cc2)[C@@H]1O` came in with a composite z-score of -0.49.

Turning to `Cc1c(NC(=O)/C(C#N)=C/C=C/c2ccccc2[N+](=O)[O-])c(=O)n(-c2ccccc2)n1C`, the composite z-score was 0.147.

In turn, `CCC[C@@H]1C[C@@]1(CCC)[C@@H](NP(=O)(c1ccccc1)c1ccccc1)c1ccc(Cl)cc1` showed a composite z-score of 0.292.

`C=CCN1C(=O)[C@]2(CC=C)N=C(c3ccc(OCCCO)cc3)O[C@@H]2c2ccccc21` came in with a composite z-score of 1.1.

Regarding `O=C1c2ccccc2[C@](Cc2ccccc2I)(C(=O)NCCN2CCOCC2)[C@H](c2ccc(CO)cc2)N1Cc1ccccc1`, the composite z-score was 0.345.

Molecule `COC(=O)[C@@]1(Cc2ccc(F)cc2)[C@H]2c3cc(C(=O)N4CCCC4)n(CCc4c[nH]c5ccc(OC)cc45)c3C[C@H]2CN1C(=O)c1ccccc1` returned a composite z-score of 1.01.

For `O=C1c2ccccc2[C@](Cc2ccccc2I)(C(=O)NCc2ccccc2)[C@H](c2ccc(CO)cc2)N1C1CCCCC1`, the composite z-score was 0.357.

As for `COCC(=C=CC[C@H](O)c1cccc(OCCO)c1)C[C@H](O)c1ccccn1`, the composite z-score is -0.173.

In turn, `CN1C2C=C(CCCO)C(C3C(=O)N(C(N)=O)C(=O)C32)C1c1cccs1` (stereo unspecified) displayed a composite z-score of 0.492.

As for `CN(C)CCCNC(=O)[C@@H]1c2ccccc2C(=O)N(Cc2ccc(OC(F)(F)F)cc2)[C@H]1c1ccc(CO)cc1`, the composite z-score is 0.56.

On to `CC(C)(C)OC(=O)CC[C@]1(C(=O)NCCN2CCOCC2)N=C(c2ccc(OCCCO)cc2)O[C@H]1c1ccccc1`, for which the composite z-score is 0.93.

The molecule `CC(C)CNC(=O)[C@@H]1c2ccccc2C(=O)N(Cc2cc(F)cc(C(F)(F)F)c2)[C@H]1c1ccc(CO)cc1` came in with a composite z-score of 1.01.

As to `C=C(/C(=C/C[C@@H](OC(=O)c1ccncc1)c1ccc(OCCO)cc1)c1cc(C(=O)OC)ccc1OC)C(C)C`, the composite z-score was -0.338.

For `C=C(CCCC)/C(=C/C[C@@H](OC(=O)c1ccncc1)c1cccc(OCCO)c1)c1cnc2ccccc2c1`, the composite z-score turned out to be 0.563.

With `C=CCOC(=O)[C@H]1[C@@H]2C(=O)O[C@@H](c3ccccc3)[C@@H](c3ccccc3)N2[C@@H](c2ccc(OCCOC(=O)[C@H]3C[C@H]4C(=O)N[C@@H](Cc5ccccc5)C(=O)N4[C@H]3c3cccc(OCCO)c3)cc2)[C@]12C(=O)Nc1ccc(I)cc12`, the composite z-score is -0.0762.

Consider `Cc1ccc(S[C@]2(C(=O)NC3CC3)CC(=O)N(Cc3ccccc3Cl)[C@@H]2c2ccc(CO)cc2I)cc1`, for which the composite z-score turned out to be 0.873.

In the case of `C[C@@H]1ON(c2ccc(C(=O)OC(C)(C)C)cc2)[C@H](c2ccc(Br)cc2)[C@H]1C(=O)N1C(=O)OC[C@H]1Cc1ccccc1`, the composite z-score is -0.17.
